{"source": "PubChem BioAssay (NCI)", "note": "This is part of a sample that, as a whole, favours compounds with a hit. Of some 79,000 tested, about 15% had one in any assay. Values without a mark were called inactive. The source made the active and inactive calls. Rule as the data show it: active = growth inhibition above about 70%; inactive = the rest."}
{"assay": "NCI Yeast Anticancer Drug Screen. Data for the sgs1 mgt1 strain (AID 161);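 also: 0% = growth of cultures given vehicle only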", "details": "S. cerevisiae sgs1 mgt1 strain, at 50.0 µM, hits give high values", "in_short": "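Compounds are added to genetically altered yeast, and growth is compared with cultures given vehicle alone to give percent inhibition.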"}
{"compound": "CC(=O)N(C)N=Nc1ccc(C(F)(F)F)cc1", "growth inhibition": "-9%"}
{"compound": "O=c1oc2ccccc2cc1S(=O)(=O)c1ccc(Cl)cc1", "growth inhibition": "3.7%"}
{"compound": "CCc1c([N+](=O)[O-])cc(C(C)(C)C)c(OC)c1[N+](=O)[O-]", "growth inhibition": "0.6%"}
{"compound": "O=C(NCCCCCCCCCCNC(=O)C12CC3CC(CC(C3)C1)C2)C12CC3CC(CC(C3)C1)C2", "growth inhibition": "2.3%"}
{"compound": "O=C1C=CC(=NN=c2c3ccccc3oc3ccccc23)C=C1", "growth inhibition": "4%"}
{"compound": "COCC/C=C\\CN(C(C)C)C(C)C", "growth inhibition": "-0.4%"}
{"compound": "Oc1ccc(-c2cc(-c3c(O)cc(O)cc3O)on2)cc1", "growth inhibition": "-17.4%"}
{"compound": "COc1ccc(-c2cc(=O)c3ccc(O)cc3o2)c(OC)c1OC", "growth inhibition": "-8.35%"}
{"compound": "NC(=O)c1cc2ccccc2c2ccccc12", "growth inhibition": "-15.6%"}
{"compound": "CC(=O)Nc1ccc2c(c1)Cc1cccc(O)c1-2", "growth inhibition": "15.9%"}
{"compound": "C/C(=N\\NC(=S)NC(C)C)c1nc2ncccc2[nH]1", "growth inhibition": "-56.6%"}
{"compound": "COc1cc(C2c3cc4c(cc3[C@@H](Nc3ccc(C#N)cc3)C3COC(=O)[C@H]23)OCO4)cc(OC)c1O", "note": "(stereo not given in full)", "growth inhibition": "89.5% (active)"}
{"compound": "CCCCCCC(C)OC(C)=O", "note": "(stereo not given)", "growth inhibition": "-2.55%"}
{"compound": "O=[N+]([O-])c1ccc(C=Nc2ccc3c(c2)Cc2ccccc2-3)cc1", "growth inhibition": "9.9%"}
{"compound": "CCOC(=O)c1cnc2c(ccc3ncccc32)c1OCC", "growth inhibition": "7.8%"}
{"compound": "CC12CCCC3(CC(=O)C(C)(C)C3C(=O)C1)C2", "note": "(stereo not given)", "growth inhibition": "-18.4%"}
{"compound": "NC(=S)NNC(=S)NC(=O)c1ccco1", "growth inhibition": "5.05%"}
{"compound": "O=c1[nH]c(=O)n(C2OC(CO)C(O)C2O)cc1OCCCc1ccccc1", "note": "(stereo not given)", "growth inhibition": "16.4%"}
{"compound": "O=C(O)C(Cc1ccc2c(c1)CCC2)(Cc1ccc2c(c1)CCC2)C(=O)O", "growth inhibition": "-4%"}
{"compound": "O=C(Oc1ccc(OC(=O)c2ccc([N+](=O)[O-])cc2)cc1)c1ccccc1", "growth inhibition": "-1.4%"}
{"compound": "CCCc1nnnn1C12CC3CC(CC(C3)C1)C2", "growth inhibition": "2.15%"}
{"compound": "CC1CCC(C(C)C)=C(C2CCCCC2)C1", "note": "(stereo not given)", "growth inhibition": "-3.65%"}
{"compound": "Cc1ccc2c(c1)CCCN2", "growth inhibition": "4.65%"}
{"compound": "NC(=Nc1ccc([N+](=O)[O-])cc1)c1ccccc1", "growth inhibition": "-4.05%"}
{"compound": "O=C(O)CNC(=O)c1cccc(Cl)c1", "growth inhibition": "14.7%"}
{"compound": "OCCCCCOCc1ccccc1", "growth inhibition": "42.1%"}
{"compound": "Nc1ccc(C(=O)Nc2ccccn2)cc1", "growth inhibition": "-13.4%"}
{"compound": "c1ccc2c(c1)N=C(c1ccc3ccccc3c1)CC(c1cccc3ccccc13)S2", "note": "(stereo not given)", "growth inhibition": "-33.1%"}
{"compound": "O=C1Cc2c(-c3ccccc3)cc(-c3ccccc3)nc2-c2ccccc2N1", "growth inhibition": "39%"}
{"compound": "Nc1ccc(C(=O)NO)c(O)c1", "growth inhibition": "-7.55%"}
{"compound": "CC(=O)OC1c2ccccc2C(=O)C1(OC(C)=O)c1ccccc1", "note": "(stereo not given)", "growth inhibition": "12.7%"}
{"compound": "COc1cccc2c1[C@H]1CO[C@H]3C4C[C@H](C(=O)O)C([C@@H](C2)N13)N4C", "note": "(stereo not given in full)", "growth inhibition": "8.35%"}
{"compound": "CC(=O)CC(=O)NC(C)(C)C", "growth inhibition": "-16.4%"}
{"compound": "[O-][n+]1onc2c1CCC(=N\\O)/C2=N/Nc1ccccc1", "growth inhibition": "-15.1%"}
{"compound": "CCOC(=O)NC(Nc1ccc([N+](=O)[O-])cc1)(C(F)(F)F)C(F)(F)F", "growth inhibition": "22.8%"}
{"compound": "CC(=O)N(C(C)=O)c1cc2c3ccccc3ccc2c2ccccc12", "growth inhibition": "31.1%"}
{"compound": "C=CCOc1ccccc1C", "growth inhibition": "-0.85%"}
{"compound": "COc1ccc(C(=O)NNC(=O)c2ccc3ccccc3c2)cc1", "growth inhibition": "9.8%"}
{"compound": "CC(=O)Nc1ccc(F)cc1", "growth inhibition": "-5.3%"}
{"compound": "Nc1nnc2nc(C(C(=O)c3cccc(O)c3)c3nc4nnc(N)n4[nH]c3=O)c(=O)[nH]n12", "growth inhibition": "-7.05%"}
